Assay results from PubChem BioAssay AID687031 (Broad Institute, 2013).
The whole screen tested about 1,400 compounds, of which about 50 (4%) were called active.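 The calls were made as follows: active = fitted curve reaches 30% CPE protection at or below the top valid dose, with every test run called active; inconclusive = test runs disagree, some active and some not; inactive = every test run inactive, including effects in the wrong direction.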 A selection follows. Potency and affinity values are given separately.

assay: Dengue virus 2 cytopathic effect protection, dose response, BHK-21 cells, ATP luminescence, cherry-pick (AID 687031); settings: BHK-21 DENV2 CPE protection, 5 d; series mostly up to 19.5 µM; CPE protection (higher = active): at the top concentration;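 also: 0% = infected DMSO wells and 100% = uninfected cell wells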

CPE protection (higher = active), inactive:
COc1cccc(NC(=O)N2[C@@H]3CNC[C@H]2C3c2ccc(-c3ccccc3)cc2)c1 (some centres undefined) -7.29% [at 21 µM], CS(=O)(=O)N1[C@@H]2CNC[C@H]1C2c1ccc(-c2ccccc2)cc1 (some centres undefined) 1.08%, COc1cccc(-c2ccc3c(c2)[C@H]2[C@H](CCN2S(=O)(=O)c2cn(C)cn2)[C@@H](CO)N3)c1 -4.08%, Cc1ccccc1-c1ccc(C2[C@@H]3CN(C(=O)Cc4ccncc4)C[C@H]2N3)cc1 (some centres undefined) -5.08% [at 21 µM], C[C@@H]1CN([C@H](C)CO)C(=O)c2cccc(NC(=O)Nc3ccc4c(c3)OCO4)c2O[C@H]1CN(C)C(=O)Nc1ccccc1 -7.43%, CCOC(=O)CC[C@H](NC(=O)Cn1cnc2c(OCc3ccccc3)ncnc21)C(=O)OCC -6.24%, COc1ccc(C(CNC(=O)COc2cc(C)ccc2Cl)N2CCCCC2)cc1 (centres undefined) -7.55%, COc1ccc2o/c(=N\O)c(C(=O)Nc3ccc(C)cc3)cc2c1 21.5%, COc1cc(S(=O)(=O)NCc2ccncc2)c(OC)cc1Br -11.7%, CO[C@@H]1CN(C)C(=O)c2ccc(NC(=O)CC(F)(F)F)cc2OC[C@H](C)N(C(C)=O)C[C@@H]1C 9.73%, O=C1Nc2ccccc2C(=O)N(C2CCCC2)C1C(=O)NC1CC1 (centres undefined) -7.26%, O=C1Nc2ccccc2SC1c1ccccc1 (centres undefined) 22.8%, C[C@@H]1CN([C@H](C)CO)C(=O)c2cc(N(C)C)ccc2O[C@@H](C)CCCCO[C@@H]1CN(C)C(=O)CCC(F)(F)F 6.42%, Cc1nccn1CC(O)COc1ccc(Cl)cc1Cl (centres undefined) -6.74%, OC(COc1ccc(Cl)cc1Cl)Cn1ccnc1 (centres undefined) 2.84%, CCC(C(=O)Nc1c(C)cccc1C)n1c(-c2ccc(=O)[nH]c2)nc2ccccc21 (centres undefined) 6.71%, O=C(NCc1ccc2c(c1)OCO2)C(=O)NCC1OCCCN1S(=O)(=O)c1ccccc1 (centres undefined) -15.4%, Cc1ccc(C(=O)NCC(=O)Nc2ccc(S(=O)(=O)Nc3cc(C)nc(C)n3)cc2)cc1 -0.439%, O=C(C[C@H]1CC[C@@H]2[C@H](COC[C@H](O)CN2C(=O)Cc2ccccc2)O1)NC1CCCC1 2.96% [at 21 µM], Cc1ccc(S(=O)(=O)Nc2cccc(C(=O)NCCCn3ccnc3)c2)cc1F -1.15%, CCOC(=O)N1CCC(NC(=O)c2cccc3c2C(=O)N(CCOC)C3)CC1 8.32%, CCOC(=O)N1CCC(NS(=O)(=O)c2ccc(C#N)cc2)CC1 -10.4%, CC(C)OC(=O)c1ccc(NCc2cc(O)ccc2O)cc1 -7.2%, CCOC(=O)N1C=CC=C[C@@H]2[C@@H](N3C(=O)c4ccccc4C3=O)C(=O)N21 -9.2%, COc1ccc(C2CC(c3cccs3)=NN2C(=O)CCC(=O)O)cc1OC (centres undefined) -2.94%, COc1ccc(NC(=O)Nc2cccc3c2O[C@H](CN(C)C(=O)Nc2ccc(OC)cc2)[C@@H](C)CN([C@@H](C)CO)C3=O)cc1 -19.9%, Cc1cccnc1 -1.59%, CC(=O)N1c2ccc(S(=O)(=O)NCCC(=O)N3CCCC(C)C3)cc2CC1C (centres undefined) -15.9%, Cc1ccccc1NS(=O)(=O)c1ccc(S(=O)(=O)N2CCCC2)cc1 2.34%, CCOc1ccc(C(=O)Nc2ccc(CN3CCOCC3)cc2)cc1Cl 2.94%, Cc1ccc(NC(=O)C2CCCCC2)cc1C 14.2%, Brc1ccc(OCc2nnc(SCC3CCCCC3)o2)cc1 1.56%, N#CCSc1ccccc1NC(=O)CN1C(=O)C(=O)N(Cc2ccccc2)C1=O -15.2%, COCCNC(=O)CCC1CCN(Cc2ccc(-c3ccccc3)cc2)CC1 -10.3%, COc1ccccc1N1CCN(S(=O)(=O)CCNC(=O)CCc2ccccc2)CC1 5.74%, C[C@@H]1CN([C@H](C)CO)C(=O)Cc2cc(NC(=O)CCCCCC(=O)Nc3ccccc3N)ccc2O[C@@H]1CN(C)Cc1ccc(Cl)c(Cl)c1 -2.74%, CCc1nc2c(OCCc3cccc(OC)c3)cccn2c1N(C)C(=O)c1ccc(C)cc1 3.2%, CCCN1[C@H](C(=O)OC)[C@@H](CO)[C@@H]2Cn3c(ccc(C4=CCCC4)c3=O)[C@@H]21 8.66%, CN1[C@@H]2Cn3c(ccc(C4=CCCC4)c3=O)[C@H]1[C@@H](C(=O)N1CCCCC1)[C@@H]2CO 21.2%, O=C(Nc1ccc2c(c1)OCCO2)c1cccc(C(=O)Nc2ccc3c(c2)OCCO3)c1 16.2%, O=C(COC(=O)CNC(=O)c1ccc(Cl)cc1)Nc1ncc(C(F)(F)F)cc1Cl 9.18%, CC1CC(C)CN(C(=O)COC(=O)c2nccnc2N)C1 (centres undefined) 8.89%, Cc1ccccc1OCC(=O)OCC(=O)NCCNC(=O)COC(=O)COc1ccccc1C 7.36%, O=C(COc1ccc(-c2nnco2)cc1)NCc1ccccc1Cl -5.13%, Cc1ccccc1S(=O)(=O)N1[C@H](C#N)[C@H](c2ccccc2)[C@@H]1CO 7.31% [at 21 µM], CN1C(=O)c2cc(NC(=O)NC3CCCC3)ccc2OC[C@H]2O[C@@H](CC(=O)NCC3CC3)CC[C@@H]21 -8.11% [at 23.5 µM], Cc1ccccc1-c1cnc(C(O)c2cccc(C)c2C)[nH]1 (centres undefined) 8.04%, CC(C)c1ccc(S(=O)(=O)N2CCN(C(=O)n3ccnc3)CC2)cc1 3.32%, CC(=O)Nc1cc(-c2ccc(C(=O)NC3CC3)cc2)cn2c(-c3cccc(C(F)(F)F)c3)cnc12 -8.05%, COc1ccc(C(CNC(=O)CCNC(=O)c2ccc(Br)cc2)N2CCOCC2)cc1 (centres undefined) 10.9%, Cc1ccc(NC(=O)C2(c3cccs3)CCOCC2)cc1C 16.6%, Cc1ccccc1-c1csc(C(C)(O)c2ccccc2)n1 (centres undefined) 16.6%, O=C(c1cc(C2CC2)on1)N1CCCC(N2CCN(c3cccc(C(F)(F)F)c3)CC2)C1 (centres undefined) 8.43%, O=C(c1ccncc1)N1CCCC(N2CCN(c3cccc(C(F)(F)F)c3)CC2)C1 (centres undefined) 22.6%, CN(CC(=O)Nc1ccc(Cl)cc1)C(=O)CCc1nc2sc3c(c2c(=O)[nH]1)CCCC3 -2.63%, CC#CCN1C(=O)N[C@@H](c2ccccc2)C(C(=O)OC)=C1C -2.29%, COC(=O)[C@@H]1[C@H](CCc2ccccc2)NC(=O)N(Cc2ccccc2)[C@@H]1C -7.83%, O=S(=O)(NN=Cc1cccc(Cl)c1)c1ccccc1 -10.2%, Cc1ccc2c(COC(=O)CNC(=O)c3ccccc3)cc(=O)oc2c1 -8.55%, COc1cc(OC)cc(C(=O)NCCC(c2ccccc2)c2ccccc2)c1 -16.4%, Cc1noc(C)c1NC(=O)Nc1ccc2c(c1)C(=O)N([C@@H](C)CO)C[C@@H](C)[C@@H](CN(C)Cc1ccccc1)OCCCC[C@@H](C)O2 18.2%, Cc1noc(C)c1NC(=O)Nc1ccc2c(c1)C(=O)N([C@@H](C)CO)C[C@@H](C)[C@@H](CN(C)C)OCCCC[C@@H](C)O2 -7.08%, C[C@@H]1CN([C@H](C)CO)C(=O)c2cc(NC(=O)c3ccccc3)ccc2O[C@@H](C)CCCCO[C@@H]1CN(C)S(=O)(=O)c1ccc(F)cc1 14.4%, C[C@@H]1CCCCO[C@@H](CN(C)S(=O)(=O)c2ccc(F)cc2)[C@@H](C)CN([C@@H](C)CO)C(=O)c2cc(NC(=O)c3ccccc3)ccc2O1 -0.86%
